Inhibition data for three molecules are collected here from PubChem BioAssay AID602333 (Sanford-Burnham Center for Chemical Genomics, 2012).

Screen size: about 1,900 compounds; about 240 (13%) were called active. The full list was thinned out, with actives kept by preference. Unmarked numbers belong to inactive results.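 The calls were made as follows: active = mean inhibition at least 40% at 20 µM, or signal 3 deviations below plate average, so some actives read negative; inactive = the rest.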

The assay deals with Prothrombin (Bos taurus) (UniProt P00735). The assay is described as follows: blocking of thrombin cleavage of Ub4 substrate – biochemical, fluorescence polarization, single concentration, counter-screen for Rpn11 inhibitor project, confirmation (AID 602333).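 Also: plate controls were thrombin with DMSO for no effect and buffer wells lacking thrombin for full effect.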 The settings on record: bovine thrombin cleavage of Ub4-pepOG, at 20 µM, active compounds read high. For orientation: In fluorescence polarisation assays a small probe gives low polarisation when free and higher when bound to something large.
Chain of Prothrombin (Bos taurus) (P00735 whole entry, looked up): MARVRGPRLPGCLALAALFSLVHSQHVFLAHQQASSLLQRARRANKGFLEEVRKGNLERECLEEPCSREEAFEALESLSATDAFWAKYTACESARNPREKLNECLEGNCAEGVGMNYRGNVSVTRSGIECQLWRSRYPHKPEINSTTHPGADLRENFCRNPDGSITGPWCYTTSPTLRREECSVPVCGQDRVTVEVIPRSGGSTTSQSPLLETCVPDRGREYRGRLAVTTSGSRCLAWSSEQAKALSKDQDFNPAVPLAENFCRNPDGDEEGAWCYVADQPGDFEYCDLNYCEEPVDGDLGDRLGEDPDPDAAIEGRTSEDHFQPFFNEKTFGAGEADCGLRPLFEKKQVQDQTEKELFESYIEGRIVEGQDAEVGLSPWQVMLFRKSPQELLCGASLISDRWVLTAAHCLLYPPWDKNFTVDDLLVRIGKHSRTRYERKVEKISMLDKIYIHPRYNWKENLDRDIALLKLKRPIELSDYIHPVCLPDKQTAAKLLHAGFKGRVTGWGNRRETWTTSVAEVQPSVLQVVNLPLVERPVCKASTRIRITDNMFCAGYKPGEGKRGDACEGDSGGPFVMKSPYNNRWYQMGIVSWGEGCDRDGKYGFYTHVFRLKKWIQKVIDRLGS
For the molecule `CCN1C(=O)C(=Cc2c(C)n(CC(=O)NCC3CCCO3)c3ccccc23)C(=O)N(CC)C1=S` (stereo not drawn), the inhibition (in general, the drop in the measured response relative to a control, in per cent) is 53.3% (active).

In the case of `O=c1[nH]c(=O)n(Cc2ccccc2)c(O)c1/C=N/Nc1c(F)c(F)c(F)c(F)c1F`, the inhibition was 12.8%.

`Cc1cccc(N2C(=O)NC(=O)/C(=C\c3cnn(-c4ccccc4)c3)C2=O)c1`: the inhibition was 6.14%.
